Activity calls are given as the source filed them. Rule as the data show it, unless noted: active = inhibition above about 36%; inactive = the rest.
What was measured:
[1] = tested on: transactivating tegument protein VP16 (Human herpesvirus 1); test: VP16 transactivation reporter inhibitors, counter-screen for SRC2 inhibitor project, cell-based, luminescence, single concentration (AID 652007); settings: cell-based VP16 transactivation luciferase reporter, at 8.9 µM, active compounds read high
[2] = biological target: Nuclear receptor coactivator 2 (Homo sapiens) (UniProt Q15596); test: SRC2 coactivator transcriptional activity inhibitors, confirmation, cell-based, luminescence, HEK293, triplicate (AID 652008;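 active = mean inhibition above 46.5%, the solvent-only control mean plus 3 SD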;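 also: 0% = DMSO-treated cells and 100% = Gossypol at 36 µM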); settings: HEK293 GAL4-SRC2 luciferase reporter, at 8.9 µM, active compounds read high
Chain of Nuclear receptor coactivator 2 (Homo sapiens) (Q15596 whole entry, looked up, the tested form may be a part): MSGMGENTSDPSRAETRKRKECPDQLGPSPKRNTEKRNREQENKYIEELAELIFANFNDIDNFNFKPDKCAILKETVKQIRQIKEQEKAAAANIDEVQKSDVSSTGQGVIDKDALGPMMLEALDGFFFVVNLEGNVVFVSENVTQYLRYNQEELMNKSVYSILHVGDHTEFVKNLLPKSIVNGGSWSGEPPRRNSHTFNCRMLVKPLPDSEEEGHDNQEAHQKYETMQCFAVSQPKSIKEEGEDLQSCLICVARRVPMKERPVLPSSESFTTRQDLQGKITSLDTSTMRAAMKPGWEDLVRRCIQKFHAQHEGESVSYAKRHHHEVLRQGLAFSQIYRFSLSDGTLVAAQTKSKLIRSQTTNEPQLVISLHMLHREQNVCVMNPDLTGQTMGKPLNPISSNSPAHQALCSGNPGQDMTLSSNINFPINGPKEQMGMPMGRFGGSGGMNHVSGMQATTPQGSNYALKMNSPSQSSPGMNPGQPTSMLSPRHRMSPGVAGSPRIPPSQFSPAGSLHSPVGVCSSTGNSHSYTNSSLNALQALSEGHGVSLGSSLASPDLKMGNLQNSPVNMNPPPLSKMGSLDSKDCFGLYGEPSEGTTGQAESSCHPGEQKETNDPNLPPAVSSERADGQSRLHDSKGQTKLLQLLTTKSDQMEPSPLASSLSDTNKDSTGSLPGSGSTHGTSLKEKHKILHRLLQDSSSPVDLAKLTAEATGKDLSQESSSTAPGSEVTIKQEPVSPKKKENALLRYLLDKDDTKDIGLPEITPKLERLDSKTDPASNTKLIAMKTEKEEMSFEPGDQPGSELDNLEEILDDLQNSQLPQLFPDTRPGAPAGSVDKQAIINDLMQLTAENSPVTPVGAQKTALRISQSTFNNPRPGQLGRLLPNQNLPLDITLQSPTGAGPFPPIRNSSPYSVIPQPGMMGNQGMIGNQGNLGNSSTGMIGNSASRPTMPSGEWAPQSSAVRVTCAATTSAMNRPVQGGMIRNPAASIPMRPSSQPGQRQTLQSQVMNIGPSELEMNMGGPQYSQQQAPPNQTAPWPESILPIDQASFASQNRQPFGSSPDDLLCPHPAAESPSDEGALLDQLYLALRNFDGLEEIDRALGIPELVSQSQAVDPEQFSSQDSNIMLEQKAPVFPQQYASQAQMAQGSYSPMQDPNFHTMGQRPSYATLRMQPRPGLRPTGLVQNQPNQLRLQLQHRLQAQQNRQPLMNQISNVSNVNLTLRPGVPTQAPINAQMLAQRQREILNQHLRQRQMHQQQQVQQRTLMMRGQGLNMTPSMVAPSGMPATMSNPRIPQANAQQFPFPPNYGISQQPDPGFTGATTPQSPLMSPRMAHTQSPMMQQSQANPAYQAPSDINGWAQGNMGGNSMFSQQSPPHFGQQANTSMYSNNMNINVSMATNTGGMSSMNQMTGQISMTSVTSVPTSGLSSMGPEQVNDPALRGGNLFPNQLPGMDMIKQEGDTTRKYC

SMILES | inhibition [1] | inhibition [2]
CC(C)C[C@@H]1COc2cc(Br)ccc2S(=O)(=O)N1Cc1cn(CCC2OCCCO2)nn1 | -3.85% (inactive) | 3.37% (inactive)
O=C1NC(Cc2ccc(O)cc2)c2nc3cc(Cl)ccc3c(=O)n2-c2ncccc21 (stereo unspecified) | -1.01% (inactive) | -15.2% (inactive)
CCN(CC)S(=O)(=O)c1ccc(/C=C/C(=O)OCC(=O)NCc2ccc3c(c2)OCO3)cc1 | -0.7% (inactive) | -11.1% (inactive)
O=C(CN1CCN(CC(=O)Nc2ccccc2Cc2ccccc2)CC1)Nc1ccccc1Cl | 11.3% (inactive) | 4.85% (inactive)
COc1ccc(CCNC(=S)N2CCC(C(=O)c3ccc(F)cc3)CC2)cc1OC | 11.5% (inactive) | 20.5% (inactive)
CN(C)S(=O)(=O)c1cccc(NC(=O)CSc2ncnc3ccccc23)c1 | 7.54% (inactive) | 29.7% (inactive)
CCN(CC)c1ccc(/C=N/Nc2nn[nH]n2)cc1 | -13.6% (inactive) | 43.4% (inactive)
CCN(CC)S(=O)(=O)c1cccc(-n2c(O)c(C=Nc3ccccc3C(=O)O)c3ccccc3c2=O)c1 | -0.6% (inactive) | 21.9% (inactive)
CN(Cc1ccc(OC(F)F)cc1)C(=O)c1ccc(S(=O)(=O)N(C)c2ccccc2)cc1 | -22.2% (inactive) | -12.8% (inactive)
COc1ccc(OC)c(C2C(C#N)=C(N)Oc3c2c(C)nn3-c2cccc(Cl)c2)c1 (stereo unspecified) | 3% (inactive) | 4.46% (inactive)
COc1ccc(/C=C2\SC(=S)N(CCCC(=O)Nc3ccc(O)cc3)C2=O)cc1 | 52.4% (active) | 35.3% (inactive)
CC(=O)c1ccc(OCCCC(=O)N2CCN(S(=O)(=O)c3ccc(C)cc3C)CC2)cc1 | 7.87% (inactive) | 0.39% (inactive)
CN1Cc2sc(NC(=S)NC(=O)c3ccccc3)c(C#N)c2CC1(C)C | 20.5% (inactive) | 58.2% (active)
COc1ccc(/C=C2\SC(=S)N(CCCC(=O)N3CCN(C)CC3)C2=O)cc1 | -11.9% (inactive) | 2.68% (inactive)
CC12CCC(=O)C=C1CCC1C2CCC2(C)C(c3csc(N)n3)CCC12 (stereo unspecified) | 10.2% (inactive) | 24.6% (inactive)
CCOc1cc(/C=C2/NC(=O)N(Cc3ccccc3F)C2=O)ccc1O | 4.78% (inactive) | 30.1% (inactive)
Cc1ccc(NC(=O)CCN2CCCCC2)cc1 | -25% (inactive) | 32.5% (inactive)
CCN1CCN(Cc2ccc(NC(=O)c3cccc(-c4ccc5nc(NC(=O)C6CC6)sc5n4)c3)cc2C(F)(F)F)CC1 | 24.5% (inactive) | 58.1% (active)
CC(=O)N(CCc1ccccc1)c1ccc2c(c1)C1CC2CCN1C(=O)OCc1ccccc1 (stereo unspecified) | 17% (inactive) | 18.6% (inactive)
CCOC(=O)C(=Cc1ccc(-n2cncn2)cc1)C(=O)OCC | 15.5% (inactive) | 24.5% (inactive)
CC(=O)NN1C(=O)/C(=C\c2ccc(Br)o2)SC1=S | 14.8% (inactive) | 19.2% (inactive)
Cn1nnnc1Sc1ncnc2scc(-c3cccc(F)c3)c12 | 7.55% (inactive) | 38.1% (inactive)
Cc1ccc(C2(CCNCc3ccco3)CCOC(C(C)C)C2)cc1 (stereo unspecified) | -11.6% (inactive) | -20.8% (inactive)
CC(Sc1nnc(CN2CCCC2)n1Cc1ccccc1)C(=O)Nc1ccc(F)cc1 (stereo unspecified) | 1.17% (inactive) | -5.19% (inactive)

SMILES | inhibition [1] | inhibition [2]
COc1ccc(NC(=O)Nc2nnc(Cc3ccc(OC)c(OC)c3)s2)cc1 | 4.37% (inactive) | -0.57% (inactive)
CCCCCC(=O)N1CC2(CC(c3cccc(NC(=O)COc4ccc(Cl)cc4)c3)=NO2)C[C@@H]1C(N)=O (stereo partly specified) | -7.91% (inactive) | -5.91% (inactive)
C(=N\Nc1nc2ccccc2s1)/c1ccccn1 | 49.5% (active) | 52.3% (active)
O=C(c1ccc(NS(=O)(=O)c2cccc(F)c2)cc1)N1CCCCC1 | -7.22% (inactive) | -9% (inactive)
C/C(CC(=O)NC1C2CC3CC(C2)CC1C3)=N\NC(=O)Cc1cccs1 (stereo unspecified) | -16.1% (inactive) | -8.93% (inactive)
COc1ccc(C2C(O)C(c3c[nH]c4ccccc34)=NN2C(=O)CCl)cc1 (stereo unspecified) | 72.7% (active) | 79.9% (active)
CC(=O)c1cc2c(cc1NC(=O)c1ccc(-n3nc(C)cc3C)cc1)OCO2 | -6.86% (inactive) | -7.82% (inactive)
FC(F)(F)c1cnc(NNC(=S)Nc2ccccc2)c(Cl)c1 | 10.3% (inactive) | 14% (inactive)
O=C(O)CCCc1ccc2c(c1)CCc1ccccc1-2 | 29.6% (inactive) | 77.1% (active)
CC(=O)Nc1cccc(NC(=O)CSc2nc(C3CC3)nc3ccccc23)c1 | -2.73% (inactive) | 27.2% (inactive)
O=C(Nc1nc2ccccc2s1)c1ccc(N2CCCCC2)c([N+](=O)[O-])c1 | -57.5% (inactive) | 10% (inactive)
COc1cc(NC(=O)COC(=O)c2[nH]c(C)c(C(C)=O)c2C)cc(OC)c1 | 9.16% (inactive) | 15.2% (inactive)
O=C(OC12CCCN(C1)/C(=C/c1ccncc1)C2)c1ccc(Cl)cc1 (stereo unspecified) | -7.98% (inactive) | 25.9% (inactive)
CCOC(=O)C1=C(COC(=O)CCOc2cc(C)ccc2C)NC(=O)NC1C (stereo unspecified) | -6.92% (inactive) | -29.2% (inactive)
CCN(CC)S(=O)(=O)c1ccc(NC(=O)Nc2cccc(C(F)(F)F)c2)cc1 | -13.1% (inactive) | 14% (inactive)
COc1ccc(-c2ncncc2-c2csc(C)n2)c(O)c1 | -10.8% (inactive) | -21.2% (inactive)
Cc1cc2nc(Sc3c([N+](=O)[O-])nc(C)n3Cc3ccccc3)[nH]c2cc1C | 5.05% (inactive) | 30.7% (inactive)
CC(C)C[C@@H]1Cc2[nH][nH]c(=O)c2[C@H](C(C)C)O1 | -6.29% (inactive) | -23.6% (inactive)
CCOC(=O)C1(CC2CC2)CCN(Cc2cnc(-c3ccccc3C)nc2)CC1 | 3.57% (inactive) | 3.04% (inactive)
COc1ccc(CCNc2oc(Cc3cccc4ccccc34)nc2C#N)cc1OC | -7.8% (inactive) | 7.3% (inactive)
O=C1CSc2ccc(C(=O)Nc3cccc(S(=O)(=O)Nc4ccc(Br)cc4)c3)cc2N1 | 11.2% (inactive) | 25.2% (inactive)
Cc1cc(OCC(=O)Nc2ccncc2)cc(C)c1Cl | 4.55% (inactive) | 11.3% (inactive)
COc1ccccc1NC(=O)C(C)OC(=O)c1cc2ccccc2[nH]1 (stereo unspecified) | 15.9% (inactive) | 17.2% (inactive)
CN1CCN(c2ccc(NC(=O)c3cc(S(N)(=O)=O)ccc3N3CCOCC3)cc2)CC1 | -1.08% (inactive) | -8.5% (inactive)
